The text below walks through data of PubChem BioAssay.

The structures appear in SMILES notation. The source made the active and inactive calls. Rule as the data show it, unless noted: active = inhibition above about 36%; inactive = the rest.

Assay [1] relates to transactivating tegument protein VP16 (Human herpesvirus 1). In words: compounds suppressing VP16-driven luciferase signal – cell-based, luminescence, single concentration, counter-screen for SRC2 inhibitor project (AID 652007). The note with it: cell-based VP16 transactivation luciferase reporter, at 8.9 µM, hits give high values. A general note: The purpose of a counterscreen is to sort out artefacts and off-target activity.

For assay [2], the target named is Nuclear receptor coactivator 2 (Homo sapiens) (UniProt Q15596). In words: inhibition of GAL4-SRC2 driven luciferase expression – cell-based, luminescence, HEK293, triplicate, confirmation (AID 652008;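 active = mean inhibition above 46.5%, the solvent-only control mean plus 3 SD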;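 also: 0% = DMSO-treated cells and 100% = Gossypol at 36 µM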). To be noted: HEK293 GAL4-SRC2 luciferase reporter, at 8.9 µM, hits give high values.
Sequence of Nuclear receptor coactivator 2 (Homo sapiens) (Q15596 whole entry, looked up, the tested form may be a part): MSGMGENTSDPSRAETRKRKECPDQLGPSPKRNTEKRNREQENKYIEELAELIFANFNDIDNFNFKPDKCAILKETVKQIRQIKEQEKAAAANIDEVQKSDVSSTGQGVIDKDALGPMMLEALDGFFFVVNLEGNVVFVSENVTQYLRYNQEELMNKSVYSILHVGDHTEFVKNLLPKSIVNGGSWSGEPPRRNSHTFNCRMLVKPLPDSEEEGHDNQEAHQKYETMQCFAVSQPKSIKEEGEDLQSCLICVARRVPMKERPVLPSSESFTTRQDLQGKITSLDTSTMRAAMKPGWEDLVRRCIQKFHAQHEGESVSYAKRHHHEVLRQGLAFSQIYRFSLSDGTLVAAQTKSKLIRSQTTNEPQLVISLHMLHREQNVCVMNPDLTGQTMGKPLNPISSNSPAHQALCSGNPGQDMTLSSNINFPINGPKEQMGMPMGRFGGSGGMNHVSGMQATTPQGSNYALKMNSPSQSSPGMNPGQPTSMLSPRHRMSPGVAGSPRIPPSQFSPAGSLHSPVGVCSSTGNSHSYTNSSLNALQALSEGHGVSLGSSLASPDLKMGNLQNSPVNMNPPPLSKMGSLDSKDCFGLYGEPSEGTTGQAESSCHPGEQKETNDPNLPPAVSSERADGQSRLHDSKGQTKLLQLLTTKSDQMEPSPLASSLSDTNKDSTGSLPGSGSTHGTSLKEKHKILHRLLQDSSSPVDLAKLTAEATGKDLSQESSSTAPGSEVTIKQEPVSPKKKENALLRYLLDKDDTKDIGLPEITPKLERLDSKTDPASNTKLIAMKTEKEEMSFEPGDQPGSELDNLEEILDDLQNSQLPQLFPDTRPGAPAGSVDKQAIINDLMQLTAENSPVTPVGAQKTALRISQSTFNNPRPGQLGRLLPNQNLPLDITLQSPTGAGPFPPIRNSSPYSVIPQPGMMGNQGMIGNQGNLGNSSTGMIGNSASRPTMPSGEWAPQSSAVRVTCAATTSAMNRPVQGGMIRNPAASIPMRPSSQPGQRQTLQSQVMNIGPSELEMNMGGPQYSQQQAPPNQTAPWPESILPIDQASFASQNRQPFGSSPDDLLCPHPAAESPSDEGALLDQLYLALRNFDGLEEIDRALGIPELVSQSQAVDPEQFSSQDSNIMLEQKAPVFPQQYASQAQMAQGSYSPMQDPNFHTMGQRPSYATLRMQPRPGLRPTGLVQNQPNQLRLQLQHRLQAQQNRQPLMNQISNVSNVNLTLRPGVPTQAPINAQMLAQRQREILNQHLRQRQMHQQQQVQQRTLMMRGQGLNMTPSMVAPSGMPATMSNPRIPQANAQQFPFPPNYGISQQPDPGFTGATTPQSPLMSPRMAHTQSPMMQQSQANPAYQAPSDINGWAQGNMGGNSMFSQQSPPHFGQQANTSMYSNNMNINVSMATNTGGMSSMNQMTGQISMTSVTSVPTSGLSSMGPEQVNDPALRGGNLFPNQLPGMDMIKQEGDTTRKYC

A word on the inhibition: it is the change of the read-out against control, counted positive when it falls. Turning to `O=C(Nc1ccnn1C1CCN(C(=O)c2ccc(Cl)cc2)CC1)C1CC1`, the inhibition was -6.97% (inactive) in assay [1] and -7.33% (inactive) in assay [2].

For the compound `CC(C)=C1C2CCC1C1C(=O)N(c3nccs3)C(=O)C21` (stereo unspecified), the inhibition in assay [1] is 12.1% (inactive); in assay [2], 6.16% (inactive).

For `C=CCOc1ccccc1CN1CCC(Cc2ccccc2)CC1`, the figures for the inhibition in assay [1] and in assay [2] were 8.57% (inactive) and -13.5% (inactive), respectively.

Take `O=C1CSC(c2ccc([N+](=O)[O-])cc2)N1c1ccc(O)cc1` (stereo unspecified): the inhibition in assay [1] is 5.23% (inactive); in assay [2] it was -13.8% (inactive).

In the case of `CCCC(O)(CCC)C(=O)NN(C(=O)CCl)c1ccccc1`, the values for the inhibition in assay [1] and in assay [2] were 8.55% (inactive) and 30.1% (inactive), respectively.

For the compound `COc1ccc(-c2nnn(CC(=O)N(Cc3cccs3)C(C)C(=O)NCCC(C)C)n2)cc1OC` (stereo unspecified), the inhibition in assay [1] is -10.9% (inactive); in assay [2] it was 9.41% (inactive).

In the case of `CCOC(=O)Cc1csc(N/N=C/c2ccc(C(F)(F)F)cc2)n1`, the inhibition was -7.46% (inactive) in assay [1] and 44.6% (inactive) in assay [2].

Regarding `C=C1CCC2C(C)(C)CCC[C@]2(C)[C@H]1CC1=C(O)C(=O)C(CO)=CC1=O` (stereo partly specified), the inhibition in assay [1] was 93.6% (active); in assay [2] it was 98.8% (active).

Turning to `O=S(=O)(c1ccccc1)N1CCC(O)(CSc2ccc(F)cc2)CC1`, the inhibition in assay [1] was -1.83% (inactive); in assay [2], 13.4% (inactive).

`COc1ccc(-c2nc(-c3ccccc3)no2)c(OC)c1`: the inhibition is 3.43% (inactive) in assay [1] and 53.8% (active) in assay [2].

Consider `C=CCNc1nc2ccccc2nc1NS(=O)(=O)c1ccc(Cl)cc1`, for which the inhibition in assay [1] is -13.4% (inactive); in assay [2] it was -1.65% (inactive).

On to `O=C(Nc1ccc2c(c1)OCCO2)c1ccc(Br)c(S(=O)(=O)N2CCOCC2)c1`, for which the inhibition in assay [1] is -39.8% (inactive); in assay [2] it was 45.5% (inactive).

As to `CC(C)(C)c1ccc(C(=O)CCC(=O)OCC(=O)NCCc2ccc(S(N)(=O)=O)cc2)cc1`, the inhibition in assay [1] is 26.1% (inactive); in assay [2], 37.1% (inactive).

Consider `COC(=O)c1ccc(CN2CCc3ccc(NC(=O)c4ccncc4)cc3C2)cc1`, for which the inhibition in assay [1] is -9.32% (inactive); in assay [2], 26.8% (inactive).

For the compound `CCOC(=O)CN(C)C(=O)CCc1nnc(-c2ccc(-c3ccccc3)cc2)o1`, the inhibition in assay [1] is -17.7% (inactive); in assay [2], 19.8% (inactive).

As to `NC(=S)N1OC[C@@H]2COc3ccc4ccccc4c3[C@@H]21`, the inhibition in assay [1] was 2.09% (inactive); in assay [2], 48.6% (active).

On to `CCCC(=O)NC(c1ccccc1)c1ccc2cccnc2c1O` (stereo unspecified), for which the inhibition in assay [1] is -0.88% (inactive); in assay [2], 33.3% (inactive).

As to `Cc1sc2ncnc(N3CCC(C(=O)Nc4ccc(S(N)(=O)=O)cc4)CC3)c2c1C`, the inhibition was -3.11% (inactive) in assay [1] and 30.8% (inactive) in assay [2].

Turning to `COc1ccc(-c2nc3ccccn3c2NC2CCCCC2)cc1SC1CCCCC1`, the inhibition is 17.4% (inactive) in assay [1] and -1.51% (inactive) in assay [2].

Consider `Cc1ccc(NC(=O)c2nc(S(=O)(=O)Cc3ccccc3)ncc2Cl)cc1`, for which the figures for the inhibition in assay [1] and in assay [2] were 56.5% (active) and 74.4% (active), respectively.

For the compound `Cc1cccc(C(=O)Nc2ccc(CC(=O)O)cc2)c1`, the values for the inhibition in assay [1] and in assay [2] were -2.26% (inactive) and 26.9% (inactive), respectively.

Consider `CCC(NC(=O)CCc1c(C)c2cc3c4c(oc3cc2oc1=O)CCCC4)C(=O)O` (stereo unspecified), for which the inhibition in assay [1] was 38.3% (active); in assay [2] it was 70.3% (active).

As to `CN1Cc2sc(NC(=S)NC(=O)c3ccccc3)c(C#N)c2CC1(C)C`, the inhibition in assay [1] is 20.5% (inactive); in assay [2], 58.2% (active).

For `O=C(N/N=C/c1ccc([N+](=O)[O-])s1)c1ccccc1`, the values for the inhibition in assay [1] and in assay [2] were 34.9% (inactive) and 24.6% (inactive), respectively.

`COc1ccccc1-c1cc2nc(C)c(CCC(=O)NCc3ccco3)c(C)n2n1`: the figures for the inhibition in assay [1] and in assay [2] were -5.98% (inactive) and 17.5% (inactive), respectively.

Take `CSC1=C(C#N)C(c2ccc3c(c2)OCO3)C2=C(CCCC2=O)N1` (stereo unspecified): the inhibition in assay [1] is 0.63% (inactive); in assay [2] it was -1.64% (inactive).

`Cn1nnnc1Sc1ncnc2scc(-c3ccc(Cl)cc3)c12`: the inhibition is 18.1% (inactive) in assay [1] and 42.2% (inactive) in assay [2].

With `Cc1ccc(C(C)C)c(OCc2ccc(C(=O)N/N=C/c3ccc(C(=O)O)cc3)cc2)c1`, the inhibition in assay [1] is -13.2% (inactive); in assay [2] it was 41.4% (inactive).

Regarding `COc1ccc(S(=O)(=O)N2CCCCCC2)cc1C(=O)NCc1ccco1`, the inhibition in assay [1] is -3.91% (inactive); in assay [2], 1.95% (inactive).

In the case of `CNc1ccc(N=Nc2cccc3ncccc23)cc1`, the inhibition is -76% (inactive) in assay [1] and 14.4% (inactive) in assay [2].

Take `Cc1c(CCC(=O)N[C@@H](CC(C)C)C(=O)O)c(=O)oc2cc3oc4c(c3cc12)CCCC4`: the inhibition in assay [1] is 37.5% (active); in assay [2], 69.8% (active).

For `Cc1ccc(Nc2nc(-c3c(C)nc4ccccn34)cs2)cc1`, the inhibition was -16.9% (inactive) in assay [1] and 20.1% (inactive) in assay [2].

For the compound `N/C(=N\OC(=O)c1ccc2ccccc2c1)c1ccccn1`, the inhibition in assay [1] was -38.3% (inactive); in assay [2], -34.3% (inactive).
